Assay results taken from PubChem BioAssay (NCI).
The panel holds about 83,000 compounds, 20% with a hit somewhere; the sample as a whole holds those more often.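 Step 1: grow cells in 96-well plates. Step 2: add test compound at a single concentration. Step 3: incubate 48 h. Step 4: record percent growth.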 A number with no mark means an inactive call. The source made the active and inactive calls. How the source made its calls: active means growth percent below 10; inactive means the rest.

Experiments:
Experiment in all cases: NCI-60 one-dose screen, 48 h (100 = growth as untreated, 0 = no growth, -100 = all killed)
Details in all cases: 10 µM unless noted
HCT-15 colon = test system: HCT-15 colon
HT29 colon = test system: HT29 colon
SNB-75 CNS = test system: SNB-75 CNS
SNB-19 CNS = test system: SNB-19 CNS
U251 CNS = test system: U251 CNS
PC-3 prostate = test system: PC-3 prostate
SK-MEL-5 melanoma = test system: SK-MEL-5 melanoma
UACC-62 melanoma = test system: UACC-62 melanoma
LOX IMVI melanoma = test system: LOX IMVI melanoma
SK-MEL-28 melanoma = test system: SK-MEL-28 melanoma
SK-MEL-2 melanoma = test system: SK-MEL-2 melanoma
EKVX NSCLC = test system: EKVX NSCLC
SN12C renal = test system: SN12C renal
UO-31 renal = test system: UO-31 renal
TK-10 renal = test system: TK-10 renal
ACHN renal = test system: ACHN renal
CAKI-1 renal = test system: CAKI-1 renal
A498 renal = test system: A498 renal
MOLT-4 leukemia = test system: MOLT-4 leukemia
CCRF-CEM leukemia = test system: CCRF-CEM leukemia

| SMILES | growth (HCT-15 colon) | growth (HT29 colon) | growth (SNB-75 CNS) | growth (SNB-19 CNS) | growth (U251 CNS) | growth (PC-3 prostate) | growth (SK-MEL-5 melanoma) | growth (UACC-62 melanoma) | growth (LOX IMVI melanoma) | growth (SK-MEL-28 melanoma) | growth (SK-MEL-2 melanoma) | growth (EKVX NSCLC) | growth (SN12C renal) | growth (UO-31 renal) | growth (TK-10 renal) | growth (ACHN renal) | growth (CAKI-1 renal) | growth (A498 renal) | growth (MOLT-4 leukemia) | growth (CCRF-CEM leukemia) |
| --- | --- | --- | --- | --- | --- | --- | --- | --- | --- | --- | --- | --- | --- | --- | --- | --- | --- | --- | --- | --- |
| COc1cc(Cl)cc(-c2nn(C(=O)NCCN3CCOCC3)cc2-c2ccncc2)c1 | 45.7% | 34.1% | 28.9% | 69.2% | 57.7% | 70.6% | 35.5% | 52.4% | 63.2% | 61.4% | 78.3% | 93.4% | 75.3% | 56.9% | 78% | 65.6% | 73.3% | 65.7% | 74.2% | – |
| O=C(C(=O)N1CCCC1)c1cn(CCCn2cc(C(=O)C(=O)N3CCCC3)c3cc(Br)ccc32)c2ccc(Br)cc12 | 84.6% | 79.3% | 46.3% | 85.5% | 36.6% | 66.5% | 90.8% | 85.1% | 57.9% | 79.8% | 107% | 54% | 83.3% | 72.6% | 92.7% | 55.2% | 46.7% | – | 73.6% | 74% |
| COc1ccc2c(c1)N(Cc1ccc(Cl)cc1)CCC2N1CCCC1=O (stereo not given) | 33.5% | 45.5% | 27.1% | 54.7% | 39.1% | 24% | 24.7% | 42.1% | 30.3% | 63.5% | 64.4% | 36.9% | 39.2% | 8.64% (active) | 55.3% | 53.3% | 40.8% | -7.14% (active) | 34.5% | – |
| CCN(CC)c1cc(C)c(Cc2c(OC)ccc3ccccc23)cc1C | 97.8% | 73.7% | 91.1% | 93.2% | 94.9% | 83.9% | 99.4% | 79.8% | 94.9% | 100% | 94.4% | 93.4% | 91.2% | 73.1% | – | 99.4% | 93.1% | 96.6% | 79.7% | 102% |
| CCNC(=O)c1ccc2c(c1)nc(-c1ccc(Cl)cc1)n2-c1cc(C(C)(C)C)[nH]n1 | 45.2% | 26% | 34.2% | 60.5% | 46.5% | 44% | 11.5% | 38.6% | 33.1% | 41.6% | 46.6% | 42.8% | 76.4% | 37.5% | – | 52% | 18.5% | 57.9% | 20.9% | 34.3% |
| COC(=O)CSc1ccc(Cl)cc1 | 106% | 103% | 94.9% | 103% | 103% | 107% | 114% | 114% | 102% | 108% | 104% | 101% | 121% | 93.3% | 104% | 104% | 95.1% | 79.9% | 88.8% | – |
| COc1cc(C2CC(c3cccc(Nc4ccnc5cc(Cl)ccc45)c3)=NN2C=O)cc(OC)c1OC (stereo not given) | 27.6% | -54.3% (active) | -26.9% (active) | 36.9% | 21.5% | 16.7% | 4.37% (active) | -35% (active) | 19.9% | 7.27% (active) | -18.1% (active) | 32% | 19.7% | 2.53% (active) | – | -6.99% (active) | -31.1% (active) | -16.4% (active) | 9.97% (active) | 2.72% (active) |
| CCCCCCCC/C=C\CCCCCCCC(=O)OCCCCCC | 101% | 109% | 117% | 112% | 97.1% | 91.5% | 108% | 110% | 98.8% | 122% | 123% | 84.9% | 111% | 91.8% | – | 107% | 96% | 70.5% | 104% | 98.8% |
| CCOC(=O)c1cc(C(=O)OCC)c(C)nc1C | 102% | 104% | 99% | 103% | 103% | 98.2% | 107% | 103% | 107% | 112% | 124% | 102% | 105% | 96.5% | 113% | 112% | 103% | 110% | 90.8% | – |
| COc1cccc(/C(C)=N/NC(=O)CSc2nc3ccccc3c(=O)n2CCc2ccc(S(N)(=O)=O)cc2)c1 | 69.7% | 2.6% (active) | 42.1% | 24.7% | -55.4% (active) | 7.25% (active) | 1.45% (active) | 25.1% | 26% | 67.5% | – | 96.9% | 39.6% | 98.9% | 32.3% | 85% | 70.5% | 72.1% | 14.4% | 22.3% |
| Cc1ccc(Nc2cc(Cl)c([N+](=O)[O-])cc2[N+](=O)[O-])cc1 | 16.8% | 3.12% (active) | 96% | 85.8% | 25.8% | 55.3% | 53.6% | 48.7% | 9.04% (active) | 71.5% | 28.3% | 102% | 24.6% | 77.7% | – | 26% | 32.8% | 92.3% | 10.3% | – |
| O=C(CC(=O)c1ccccc1F)Nc1ccc([N+](=O)[O-])cc1 | 87.8% | 91.8% | 79.1% | 96.9% | 94.7% | 98.3% | 86.4% | 80.1% | 99.7% | 100% | 84% | – | 85.3% | 89.3% | 91.7% | 100% | 106% | 109% | 93.3% | – |
| Cc1cccc2nc3ccccc3c(Nc3ccc(NS(C)(=O)=O)cc3)c12 | 37.2% | 46% | 68.3% | 59.7% | 15.8% | 66.7% | 48.3% | 63.4% | 33.8% | 73% | 112% | – | 38.9% | 21.6% | 78.6% | -27.1% (active) | 23.4% | 45.3% | -0.487% (active) | – |
| O=C1OC(/C=C/c2ccccc2)=NC/1=C/c1ccccc1[N+](=O)[O-] | 97.9% | 98.2% | 82% | 104% | 100% | 92.7% | 99.8% | 110% | 89.1% | 97.3% | 94.7% | – | 104% | 66.5% | 115% | 91.8% | 88.7% | 121% | 91.1% | – |
| O=C(c1ccccc1)C1OC1C(=O)c1ccccc1 (stereo not given) | 13.1% | 10% (active) | 11.1% | 92.9% | 28.1% | 51% | 37.7% | 46.8% | 2.54% (active) | 49.2% | 34% | 81.3% | 28.2% | 60.1% | – | 33.1% | 14.6% | 95.6% | 45.6% | 12.1% |
| O=C(N/N=C/c1ccc([N+](=O)[O-])o1)c1ccc(O)cc1 | 42.9% | 17.1% | 84.7% | 54% | 34% | 87.4% | 2.57% (active) | 47.5% | 12.9% | 77.7% | – | 71.2% | 29.4% | 84.7% | 125% | 66.5% | 88.3% | 112% | 48.4% | 34.6% |
| N#CCCn1cnc2c(N)ncnc21 | 98.3% | 101% | 93.8% | 99.4% | 98.8% | 94.2% | 113% | 96.7% | 97.1% | 107% | – | 104% | 94.2% | 116% | 114% | 94% | 97% | 112% | 92.1% | 96.7% |
| FC(F)(F)c1nn[nH]n1 | 105% | 100% | 102% | 116% | 99.5% | 96.9% | 103% | 107% | 87.2% | 113% | 112% | 99.3% | 105% | 99.1% | – | 109% | 97% | 102% | 101% | – |
| CC(C)(C)c1nn(-c2ccccc2)c2c1C(=O)CSC(c1ccccc1Cl)N2 (stereo not given) | 25.1% | 18.5% | -1.74% (active) | 39.8% | 33.2% | 15.5% | 11.6% | 38.7% | 35.5% | 47.3% | 45.5% | 30.8% | 53.8% | 29.2% | – | 53.7% | 10% | 56.9% | 20.9% | 11.4% |
| NC(N)=N/N=C/c1cccc(Cl)c1Cl | 82.7% | 24% | 63.8% | 85.8% | 73.3% | 89.2% | 85.6% | 90.5% | 76.4% | 99.2% | – | 69.2% | 90.1% | 66.3% | 88% | 84.2% | 59.1% | 61.6% | 47.6% | 52.7% |
| CC(C)CCSc1nc(-c2ccc(F)cc2)c(C#N)c(N2CCCCC2)n1 | 97.7% | 83.2% | 94.2% | 102% | 93.6% | 89.2% | 95.8% | 70.3% | 93% | 96.3% | – | 97.2% | 107% | 80.4% | 97.4% | 91.8% | 75.6% | 88% | 70% | 89.9% |
| C[C@H](NC(=O)c1snnc1C1CC1)c1c(F)cccc1Cl | 93.9% | 119% | 95.1% | 142% | 90% | 98.9% | 98.2% | 87.8% | 93.9% | 110% | 108% | 115% | 104% | 94% | – | 92.1% | 115% | 96.4% | 101% | 110% |
| N=C(N)c1ccc(-c2ccc(-c3cccs3)s2)cc1F | -66.8% (active) | -82.1% (active) | -96.5% (active) | -65.1% (active) | -86.6% (active) | -72.4% (active) | -98% (active) | -79.7% (active) | -76.7% (active) | -96% (active) | -80.2% (active) | – | -65.3% (active) | -89.7% (active) | -94.3% (active) | -84.5% (active) | -72.6% (active) | -92.7% (active) | -55.5% (active) | – |
| O=C1SCN(Cc2ccccc2)CN1Cc1ccccc1 | 98% | 90.4% | 91% | 108% | 99.5% | 86.3% | 92.8% | 89.6% | 70.2% | 111% | 101% | 101% | 96.3% | 57.9% | – | 107% | 95.9% | 78.2% | 71.8% | 61.3% |
